9 compounds from PubChem BioAssay (NCI) can be followed below.

The structures appear in SMILES notation. This is part of a sample that, as a whole, favours compounds with a hit. Of some 83,000 tested, about 20% had one in any assay.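 Compound tested at a single concentration for 48 hours in 96-well plates; a percent growth value below 10 was scored as active.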 Unmarked numbers belong to inactive results. Calls of active or inactive are those of the source.

Test systems include SK-MEL-2 melanoma; EKVX NSCLC; SN12C renal; UO-31 renal; TK-10 renal; ACHN renal; CAKI-1 renal; A498 renal; CCRF-CEM leukemia; MOLT-4 leukemia; SR leukemia; OVCAR-8 ovarian; OVCAR-5 ovarian; OVCAR-4 ovarian; SK-OV-3 ovarian; IGROV1 ovarian; OVCAR-3 ovarian; HS 578T breast; NCI/ADR-RES ovarian; RPMI-8226 leukemia.
Holding throughout (experiment): NCI-60 one-dose screen, 48 h (100 = growth as untreated, 0 = no growth, -100 = all killed)
Settings in all cases: 10 µM unless noted

Consider `COC(=O)[C@H](C)NC(=O)c1ccc(NC(=O)c2[nH]c(C)c(Cl)c2Cl)c(OCCN)c1`, for which the growth was 121% with SK-MEL-2 melanoma; 103% with EKVX NSCLC; 97.5% with SN12C renal; 98.2% with UO-31 renal; 112% in the assay with TK-10 renal; 99% in the assay with ACHN renal. Besides, the growth was 96% with CAKI-1 renal; 88.9% in the assay with A498 renal; 97.8% in the assay on CCRF-CEM leukemia; 91.2% in the assay with MOLT-4 leukemia; 67.2% with SR leukemia; 96.2% in the assay on OVCAR-8 ovarian. Further, the growth in the assay on OVCAR-5 ovarian is 106%; with OVCAR-4 ovarian, 113%; in the assay on SK-OV-3 ovarian it was 106%; in the assay on IGROV1 ovarian it was 104%; with OVCAR-3 ovarian, 108%; with HS 578T breast it was 101%. In addition, the growth with NCI/ADR-RES ovarian was 107%.

As to `c1ccc2cc(Cn3cc[n+](Cc4ccc5ccccc5c4)c3)ccc2c1`, the growth was -11.5% (active) in the assay on SK-MEL-2 melanoma; 51.7% in the assay with EKVX NSCLC; 18.2% in the assay on SN12C renal; 70.6% in the assay on UO-31 renal; 8.12% (active) in the assay on TK-10 renal; 90.6% in the assay on ACHN renal. Also, the growth with CAKI-1 renal was 96%; in the assay with CCRF-CEM leukemia, 21.7%; with MOLT-4 leukemia it was 25%; in the assay with SR leukemia it was 22.3%; with RPMI-8226 leukemia, -0.408% (active); with OVCAR-8 ovarian it was 10.9%. The growth in the assay with OVCAR-5 ovarian is 43%; in the assay on OVCAR-4 ovarian it was 0.592% (active); with SK-OV-3 ovarian, 33.2%; with IGROV1 ovarian, -2.69% (active); in the assay on OVCAR-3 ovarian, 14.5%; with HS 578T breast, 58.8%. The growth with NCI/ADR-RES ovarian is 99.5%.

With `O=c1c2cccc3c(N4CCOCC4)ccc(c32)c2nc3ccccc3n12`, the growth in the assay with SK-MEL-2 melanoma is 108%; in the assay with EKVX NSCLC, 38.3%; with SN12C renal it was 87.6%; with UO-31 renal, 65.9%; in the assay with TK-10 renal, 71.8%; in the assay with ACHN renal, 91.1%. In addition, the growth with CAKI-1 renal was 69.6%; in the assay with CCRF-CEM leukemia it was 93.1%; in the assay with MOLT-4 leukemia it was 90.8%; with SR leukemia, 83.7%; in the assay with RPMI-8226 leukemia it was 81.7%; with OVCAR-8 ovarian, 93.8%. In addition, the growth with OVCAR-5 ovarian is 99.2%; with OVCAR-4 ovarian, 69.9%; in the assay with SK-OV-3 ovarian, 91.4%; in the assay with IGROV1 ovarian, 58.3%; with OVCAR-3 ovarian it was 100%; with HS 578T breast, 40.2%. In the assay with NCI/ADR-RES ovarian, the growth was 93.9%.

In the case of `N#C/C(Sc1nc2sc3c(c2c(=O)n1Cc1ccccc1)CCCC3)=C1/SC=C(c2ccc(Cl)cc2)N1c1ccccc1`, the growth was 106% with SK-MEL-2 melanoma; 106% in the assay with EKVX NSCLC; 98% in the assay on SN12C renal; 63.7% with UO-31 renal; 107% in the assay with TK-10 renal; 92.7% in the assay with ACHN renal. Further, the growth with CAKI-1 renal is 91.4%; with CCRF-CEM leukemia it was 0.897% (active); with MOLT-4 leukemia, 92.3%; in the assay on SR leukemia, 25.4%; in the assay on RPMI-8226 leukemia, 68.3%; in the assay on OVCAR-8 ovarian, 61.6%. Besides, the growth is 83.7% with OVCAR-5 ovarian; 93.5% in the assay with OVCAR-4 ovarian; 88.6% with SK-OV-3 ovarian; 38.2% in the assay on IGROV1 ovarian; 112% in the assay on OVCAR-3 ovarian; 75.2% with HS 578T breast. Further, the growth with NCI/ADR-RES ovarian is 83.5%.

Turning to `Oc1cccc2c1NCCC2`, the growth was -14.9% (active) in the assay on SK-MEL-2 melanoma; 22.3% in the assay with EKVX NSCLC; 11.7% with SN12C renal; 6.25% (active) with UO-31 renal; 23.3% in the assay on TK-10 renal; 11.4% with ACHN renal. The growth is 15.6% with CAKI-1 renal; 19.6% in the assay on A498 renal; 18.6% in the assay with CCRF-CEM leukemia; 28% in the assay with MOLT-4 leukemia; 27.2% with SR leukemia; 19.9% in the assay on OVCAR-8 ovarian. Also, the growth with OVCAR-5 ovarian is 44.7%; in the assay with OVCAR-4 ovarian, 17.9%; with SK-OV-3 ovarian, 20.4%; in the assay on IGROV1 ovarian it was 18.3%; in the assay on OVCAR-3 ovarian it was 4.94% (active); in the assay with NCI/ADR-RES ovarian, 23.7%.

Turning to `O=C(Oc1ccccc1)c1cc(O)c(O)c(O)c1`, the growth with SK-MEL-2 melanoma was 125%; in the assay on EKVX NSCLC, 52.2%; in the assay on SN12C renal, 66.1%; in the assay on UO-31 renal, 53.8%; with TK-10 renal, 81%; with ACHN renal it was 62.6%. Also, the growth in the assay with CAKI-1 renal is 33.6%; in the assay on A498 renal it was 87.3%; in the assay with CCRF-CEM leukemia it was 26.6%; with MOLT-4 leukemia it was 62.5%; with SR leukemia, 32.9%; in the assay with OVCAR-8 ovarian it was 71.4%. Moreover, the growth in the assay on OVCAR-5 ovarian was 107%; in the assay with OVCAR-4 ovarian, 63.7%; in the assay on SK-OV-3 ovarian, 77.3%; with OVCAR-3 ovarian, 18.1%; in the assay on HS 578T breast, 39.9%; in the assay with NCI/ADR-RES ovarian, 61.1%.

As for `O=C(O)COc1ccc(F)cc1`, the growth with SK-MEL-2 melanoma was 99.6%; with EKVX NSCLC, 103%; in the assay with SN12C renal, 98.1%; in the assay on UO-31 renal, 91.6%; in the assay with TK-10 renal, 91.4%; in the assay on ACHN renal, 111%. The growth with A498 renal is 97.4%; with CCRF-CEM leukemia it was 104%; in the assay on MOLT-4 leukemia it was 101%; with SR leukemia, 103%; in the assay on RPMI-8226 leukemia, 97.5%; with OVCAR-8 ovarian, 102%. Moreover, the growth in the assay on OVCAR-5 ovarian was 109%; in the assay with OVCAR-4 ovarian it was 116%; in the assay on SK-OV-3 ovarian it was 108%; in the assay on IGROV1 ovarian, 107%; in the assay with OVCAR-3 ovarian, 107%; in the assay on HS 578T breast, 128%. Besides, the growth in the assay with NCI/ADR-RES ovarian is 101%.

`Cc1c(C)c2c(c(C)c1OC(=O)CCC(=O)[O-])CCC(C)(CCCCCCCCCCC[P+](c1ccccc1)(c1ccccc1)c1ccccc1)O2` (configuration not stated): the growth with SK-MEL-2 melanoma is -64.4% (active); with EKVX NSCLC, -25.1% (active); with SN12C renal, -65.7% (active); with UO-31 renal, -3.37% (active); with TK-10 renal it was -14.2% (active); in the assay on ACHN renal, -5.75% (active). Besides, the growth was -73.9% (active) in the assay with A498 renal; 0.344% (active) in the assay on CCRF-CEM leukemia; -25.5% (active) in the assay with MOLT-4 leukemia; -25.5% (active) with SR leukemia; -47.7% (active) with RPMI-8226 leukemia; 3.73% (active) with OVCAR-8 ovarian. Besides, the growth in the assay on OVCAR-5 ovarian was 13.5%; in the assay with OVCAR-4 ovarian, -1.74% (active); in the assay on SK-OV-3 ovarian, -27% (active); with IGROV1 ovarian, -13.1% (active); in the assay with OVCAR-3 ovarian it was -76.4% (active); in the assay on NCI/ADR-RES ovarian it was 74.3%.

As to `C#Cc1cccc(Nc2ncnc3ccc(-c4cnc(Cl)c(NS(C)(=O)=O)c4)cc23)c1`, the growth was -73.6% (active) in the assay on SK-MEL-2 melanoma; -46.3% (active) in the assay on EKVX NSCLC; 3.41% (active) in the assay with SN12C renal; -80.8% (active) with UO-31 renal; -72.8% (active) with TK-10 renal; 13.4% in the assay on ACHN renal. Also, the growth in the assay on A498 renal was -76.8% (active); in the assay with CCRF-CEM leukemia, 7.99% (active); in the assay with MOLT-4 leukemia, -11.7% (active); with SR leukemia, -9.92% (active); in the assay on RPMI-8226 leukemia it was -31.8% (active); in the assay on OVCAR-8 ovarian it was 3.78% (active). In addition, the growth is -15.5% (active) in the assay with OVCAR-5 ovarian; 9.21% (active) in the assay on OVCAR-4 ovarian; -25% (active) with SK-OV-3 ovarian; -72.5% (active) in the assay on OVCAR-3 ovarian; -21.4% (active) with HS 578T breast; 7.96% (active) in the assay with NCI/ADR-RES ovarian.
